Sampled rows, rich in hits. Any-hit rate of the full collection: about 7.5%.
Luc counter: Counterscreen for Luciferase (Kinase-Glo TM) Inhibition | Kinase-Glo luciferase, ATP luminescence, 8 min | Potency, µM (series often up to 38.3 µM), without a hit: top-dose activity change, negative = inhibition, usual class: inhibitors | 0.28% of 200,000 active | AID 1379, 2008; note: % is set by controls: 0 for no effect and ±100 for the full control effect; nearly all actives have a fitted effect of over 60% in size
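Inhibition of Kinase-Glo luciferase light generation was assessed at 10 uM ATP in pH 7.2 imidazole buffer, with luminescence measured after eight minutes at ambient temperature.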
Rab9 promoter act: qHTS Assay for Rab9 Promoter Activators; Huh7 Rab9 promoter-luciferase reporter, luminescence, 24 h; Potency, µM (titrated, usually from 9.22 µM), for inactives: top-dose activation, negative = inhibition, hits mostly activators; 2.8% of 320,000 active; AID 485297, 2010; note: % of control where 0% means no effect; nearly all actives have a fitted effect of over 60% in size
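Huh7 reporter line, Rab9 promoter upstream of luciferase. Compound exposure 24 h at 37 °C in reduced-serum medium with 10% FBS. Read-out: luminescence.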
FLuc counter: qHTS profiling assay for firefly luciferase inhibitor/activator using purifed enzyme and Km concentrations of substrates (counterscreen for miR-21 project); Luciferin 4-monooxygenase (Photinus pyralis), P08659; purified FLuc, Km substrates, luminescence inhibition; Potency, µM (titrated, usually from 57.5 µM), without a hit: at the top dose activity change, negative = inhibition, most hits filed as inhibitors; 6.9% of 360,000 active; AID 588342, 2011;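 note: plate controls were vehicle for no effect and reference inhibitor for full effect; nearly all actives have a fitted effect of over 55% in size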
Target sequence (P08659 whole entry, looked up): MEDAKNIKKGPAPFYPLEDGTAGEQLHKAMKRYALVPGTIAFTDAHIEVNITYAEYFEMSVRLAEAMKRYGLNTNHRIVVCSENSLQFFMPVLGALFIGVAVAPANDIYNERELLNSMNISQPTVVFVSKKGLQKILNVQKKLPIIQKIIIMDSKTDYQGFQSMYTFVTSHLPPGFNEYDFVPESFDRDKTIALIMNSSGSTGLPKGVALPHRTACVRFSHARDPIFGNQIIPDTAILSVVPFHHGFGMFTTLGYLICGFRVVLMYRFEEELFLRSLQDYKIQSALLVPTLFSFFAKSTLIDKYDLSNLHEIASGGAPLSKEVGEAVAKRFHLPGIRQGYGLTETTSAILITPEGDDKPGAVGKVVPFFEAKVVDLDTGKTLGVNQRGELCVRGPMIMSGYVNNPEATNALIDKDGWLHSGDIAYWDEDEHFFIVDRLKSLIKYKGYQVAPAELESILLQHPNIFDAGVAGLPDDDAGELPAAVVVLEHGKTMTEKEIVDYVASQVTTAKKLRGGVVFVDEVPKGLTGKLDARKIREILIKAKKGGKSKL
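Biochemical qHTS of compounds, final roughly 60 µM downward over six points, against 10 nM purified firefly luciferase using Km concentrations of substrates (10 uM D-luciferin, 10 uM ATP) in Tris acetate pH 7.5 buffer; luminescence output.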
NPC1 promoter act: qHTS Assay for NPC1 Promoter Activators | Huh7 NPC1 promoter luciferase reporter, 24 h | Potency, µM (highest dose often 9.22 µM), for the others: at the top dose activation, most hits filed as activators | 2.4% of 320,000 active | AID 485313, 2010; note: % of control where 0% means no effect; nearly all actives have a fitted effect of over 60% in size
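Huh7 reporter cells (NPC1 promoter driving luciferase) are dosed with compound for 24 h at 37 °C, 5% CO2; luciferase detection reagent is then added and luminescence measured after 10 min at ambient temperature.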
SMN2 splice up: qHTS Assay for Enhancers of SMN2 Splice Variant Expression; HEK293 SMN2-luciferase splicing reporter, luminescence, 30-36 h; Potency, µM (top dose mostly 46.1 µM), for inactives: top-dose activity change, positive = activation, usual class: activators; 2.8% of 210,000 active; AID 1458, 2008; note: % of control where 0% means no effect; nearly all actives have a fitted effect of over 55% in size
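HEK293 cells carry an SMN2 […]–luciferase reporter in which exon 7 inclusion puts luciferase in frame. Cells were plated 10-12 h before compound addition, then incubated 30-36 h at 37C. ONE-Glo luminescence was read; sodium butyrate at 4.5 mM final served as control.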
ELG1 genotox: qHTS screen for small molecules that induce genotoxicity in human embryonic kidney (HEK293T) cells expressing luciferase-tagged ELG1. HEK293T ELG1-luciferase reporter, luminescence, 16 h. Potency, µM (top dose mostly 46 µM), without a hit: at the top dose activity change, positive = activation, most hits filed as activators. 1.3% of 330,000 active. AID 504466, 2011; note: % of control where 0% means no effect; nearly all actives have a fitted effect of over 60% in size
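Cells (2,000/well) expressing the ELG1-luciferase fusion are dosed by pin tool and kept 16 hr at 37 °C, 5% CO2. Signal comes from ONE-Glo luciferase reagent after 30 min at room temperature.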
Starred values were filed as active, the others as inactive; [ ] = remark or other dose. Calls come from the whole dose curve; as a rule, active = well fitted curve in the direction sought with a large enough effect; inconclusive = small, poorly fitted or top-dose-only effect, or another doubt; inactive = no such curve, though single readings can be large; an effect the other way counts as inactive or inconclusive. Potency is the fitted concentration of half-maximal effect.

Results for COc1ccccc1-c1ncnn1-c1sc2c(c1C#N)CCCCC2 ?
FLuc counter: 1.5µM*; SMN2 splice up: -5%

How did C/C(=N\OCc1ccc(C#N)cc1)c1ccccc1 do in these assays?
Luc counter: -12%; Rab9 promoter act: 3.2µM*; FLuc counter: 11µM*; NPC1 promoter act: inconclusive; SMN2 splice up: 16µM*; ELG1 genotox: 18µM*

How did CCOC(=O)c1c[nH]n(-c2ccc(C)cc2)c1=O do in these assays?
Luc counter: 2%; Rab9 promoter act: 29%; FLuc counter: inconclusive; NPC1 promoter act: 14%; SMN2 splice up: 9%; ELG1 genotox: 11%

How did Cc1cc(C)cc(NS(=O)(=O)c2ccc3[nH]cc(C(=O)N4CCc5ccccc54)c(=O)c3c2)c1 do in these assays?
Luc counter: -1%; Rab9 promoter act: 1%; FLuc counter: 0%; NPC1 promoter act: 2%; SMN2 splice up: -5%[1.84 µM]; ELG1 genotox: -4%

Results for Cc1ccc(Sc2ccc(N3CCC(C(=O)Nc4ccc(Cl)cc4)CC3)nn2)cc1 ?
FLuc counter: -19%; SMN2 splice up: 11%

What do the screens show for `COc1ccccc1C(=O)COC(=O)c1ccccc1O`?
Luc counter: -1%; Rab9 promoter act: 13%; FLuc counter: 21µM*; NPC1 promoter act: -11%; SMN2 splice up: 5%; ELG1 genotox: 16%

Results for CCN(CC(=O)Nc1ccccc1C(F)(F)F)C(=O)c1oc2ccc(OC)cc2c1C ?
Rab9 promoter act: -2%; FLuc counter: 17µM*; NPC1 promoter act: 6%; ELG1 genotox: inconclusive

What do the screens show for `CCSc1ncc(/C=N/Nc2ccc([N+](=O)[O-])cc2)n1C`?
Luc counter: -1%; Rab9 promoter act: 0.71µM*; FLuc counter: inconclusive; NPC1 promoter act: 0.79µM*; SMN2 splice up: inconclusive; ELG1 genotox: inconclusive

How did CCn1c2ccccc2c2cc(CN3CCN(Cc4ccc(Cl)cc4)CC3)ccc21 do in these assays?
FLuc counter: 2%; SMN2 splice up: -10%

What do the screens show for `CCC(=O)N1CCc2cc(CNC(=O)c3ccc(OC)cc3)ccc21`?
FLuc counter: -13%

Results for COc1ccc(NC(=O)CN2C(=O)CCn3nc(-c4cccn4C)cc32)cc1Cl ?
FLuc counter: -3%

How did Nc1nc(Nc2ccccc2)sc1C(=O)c1ccccc1 do in these assays?
Rab9 promoter act: inconclusive; FLuc counter: 19µM*; NPC1 promoter act: 2.5µM*; ELG1 genotox: -3%

What do the screens show for `N#Cc1ccccc1OCC(=O)N1CCN(c2ccccc2)CC1`?
FLuc counter: 6%; SMN2 splice up: -7%

How did CCOC(=O)c1cnc2c(-c3ccccc3)c(C)nn2c1N do in these assays?
Luc counter: 3%; Rab9 promoter act: 21%; FLuc counter: inconclusive; NPC1 promoter act: 22%; SMN2 splice up: -19%; ELG1 genotox: inconclusive

Results for O=C(Nc1sc2c(c1C(=O)O)CCCCC2)c1cccs1 ?
Luc counter: -6%; Rab9 promoter act: 4.5µM*; FLuc counter: 2.7µM*; NPC1 promoter act: inconclusive; SMN2 splice up: inconclusive; ELG1 genotox: 7%

How did Cc1ccc2nc(-c3ccc(NC(=O)Cc4cccs4)cc3)[nH]c2c1 do in these assays?
Luc counter: -2%; Rab9 promoter act: 1µM*; FLuc counter: 1.3µM*; NPC1 promoter act: 2µM*; SMN2 splice up: 2.5µM*; ELG1 genotox: inconclusive

How did Cc1cn2c(N)c(/C=C3\C=Nc4ccccc43)c(=O)nc2s1 do in these assays?
Rab9 promoter act: 27%; FLuc counter: -11%; NPC1 promoter act: inconclusive; ELG1 genotox: -7%

What do the screens show for `CC1CCCC(C)N1C(=O)CSc1ccc(-c2ccc3c(c2)OCCO3)nn1` (stereo not drawn)?
Rab9 promoter act: 13%; FLuc counter: 13µM*; NPC1 promoter act: -4%; ELG1 genotox: -10%

How did Cn1c(SCC(=O)N2CCOCC2)nnc1-c1cccc(NC(=O)c2ccccc2F)c1 do in these assays?
Luc counter: -2%; Rab9 promoter act: -1%; FLuc counter: 1%; NPC1 promoter act: -1%; SMN2 splice up: 10%; ELG1 genotox: 2%

Results for O=C(CSc1nc2ccccc2s1)Nc1ccc2c(c1)oc1ccccc12 ?
Luc counter: -3%; Rab9 promoter act: 24%; FLuc counter: -2%; NPC1 promoter act: 17%; SMN2 splice up: 11µM*; ELG1 genotox: 8%

What do the screens show for `Cc1ccc(NCC(=O)c2ccc(C)cc2)cc1`?
Rab9 promoter act: 29%; FLuc counter: 9.5µM*; NPC1 promoter act: 28%; ELG1 genotox: inconclusive

How did CCc1ccc(NC(=O)CSc2ncc(S(=O)(=O)c3cc(C)ccc3C)c(=O)[nH]2)cc1 do in these assays?
FLuc counter: 9.5µM*; SMN2 splice up: -3%

Results for N#Cc1c(NC(=S)NC(=O)C2CCCC2)sc2c1CCCCC2 ?
Rab9 promoter act: inconclusive; FLuc counter: inconclusive; NPC1 promoter act: 19%; ELG1 genotox: 1%

How did COc1ccc2nc(NC(=O)CNS(=O)(=O)c3cccs3)sc2c1 do in these assays?
Luc counter: 1%; Rab9 promoter act: -6%; FLuc counter: inconclusive; NPC1 promoter act: 2%; SMN2 splice up: -5%; ELG1 genotox: 1%

What do the screens show for `COC(=O)c1sc(-c2ccc(Cl)cc2)cc1N`?
Rab9 promoter act: 2.5µM*; FLuc counter: 6.7µM*; NPC1 promoter act: 2.2µM*; ELG1 genotox: inconclusive

What do the screens show for `Cc1ccc2nc(-c3ccc(NC(=S)NC(=O)C(C)C)cc3)sc2c1`?
Luc counter: 13%; Rab9 promoter act: 1.8µM*; FLuc counter: 3.8µM*; NPC1 promoter act: 0.4µM*; ELG1 genotox: 9.2µM*

Results for Cc1ccc(N2C(=O)c3ccccc3C2O)nc1 (stereo not drawn) ?
Luc counter: 4.5µM*; Rab9 promoter act: 0.28µM*; FLuc counter: 1.5µM*; NPC1 promoter act: inconclusive; SMN2 splice up: 0.56µM*; ELG1 genotox: inconclusive

What do the screens show for `Cc1ccc(C(=O)N/N=C/c2cc(Br)ccc2O)cn1`?
Rab9 promoter act: -35%; FLuc counter: 13µM*; NPC1 promoter act: -29%; ELG1 genotox: 11%

What do the screens show for `Cc1ccc(-c2csc(N/N=C/C=C/c3ccccc3)n2)cc1`?
Luc counter: -5%; Rab9 promoter act: 0%; FLuc counter: -13%; NPC1 promoter act: -3%; SMN2 splice up: 1%; ELG1 genotox: 0%

What do the screens show for `O=C(O)c1ccc(Nc2nc(-c3ccccc3)nc3ccccc23)cc1`?
Rab9 promoter act: -9%; FLuc counter: 21µM*; NPC1 promoter act: -4%; ELG1 genotox: -6%

Screening data: PubChem, National Center for Advancing Translational Sciences (NCATS)
